“And” between values parts separate entries of the source, which are not always exact repeats. Identical values can stand only once. In all, about 5,500 compounds went through this assay and about 2,000 (36%) were called active. Another 18% or so got no clear call; they are omitted. Cut-off read from the data, not from the text of the source: active = normalized growth mostly below about 0.91 (no sharp cut-off); inconclusive = no clear call, values can overlap the other calls; inactive = mostly above about 0.92. The list shows a part of the results.
Test: chemical genetic growth profiling, strain panel (AID 1159580);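 note: tested at 20 µM; growth read once vehicle control cultures reached saturation at 30 °C; 1 = growth at the plate median or of vehicle wells; lower values mean less growth of the strain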
Conditions: S. cerevisiae deletion strains, growth OD

Measured: normalized growth

CCOC(=O)C(Cc1ccc(O)cc1)NC(C)=O (stereo unspecified)
inactive: locus YAL013W, strain DEP1, hits give low values 0.99 | locus YAL021C, strain ccr4, hits give low values 1.01 | locus YAL026C, strain drs2, hits give low values 1.01 | locus YAL030W, strain snc1, hits give low values 1 | locus YBL061C, strain skt5, hits give low values 1.02 | locus YBR009C, strain hhf1, hits give low values 0.974 | locus YBR021W, strain FUR4, hits give low values 1.01 | locus YBR023C, strain chs3, hits give low values 1.01 | locus YBR171W, strain sec66, hits give low values 1.01 | locus YBR229C, strain ROT2, hits give low values 1.01 | locus YBR231C, strain swc5, hits give low values 1 | locus YBR279W, strain paf1, hits give low values 1 | locus YCL011C, strain gbp2, hits give low values 1 | locus YCL016C, strain dcc1, hits give low values 1 | locus YCL029C, strain bik1, hits give low values 0.999 | locus YCL069W, strain vba3, hits give low values 0.989 | locus YCR088W, strain abp1, hits give low values 1.01 | locus YDL005C, strain med2, hits give low values 1.02 | locus YDL035C, strain GPR1, hits give low values 1.02 | locus YDL040C, strain nat1, hits give low values 1.01 | locus YDL074C, strain BRE1, hits give low values 1.02 | locus YDL101C, strain DUN1, hits give low values 1.02 | locus YDL134C, strain PPH21, hits give low values 1 | locus YDL185W, strain tfp1, hits give low values 0.993 | locus YDL192W, strain arf1, hits give low values 0.996 | locus YDR001C, strain nth1, hits give low values 1.01 | locus YDR069C, strain doa4, hits give low values 0.998 | locus YDR101C, strain arx1, hits give low values 0.996 | locus YDR137W, strain rgp1, hits give low values 1.02 | locus YDR150W, strain NUM1, hits give low values 1.01 | locus YDR159W, strain sac3, hits give low values 0.985 | locus YDR162C, strain NBP2, hits give low values 1.02 | locus YDR195W, strain ref2 1.01 | locus YDR297W, strain sur2, hits give low values 1 | locus YDR318W, strain mcm21, hits give low values 1.01 | locus YDR334W, strain swr1, hits give low values 0.997 | locus YDR335W, strain msn5, hits give low values 1.01 | locus YDR388W, hits give low values 1.01 | locus YDR392W, strain spt3, hits give low values 1.03 | locus YDR502C, strain sam2, hits give low values 0.992 | locus YEL003W, strain gim4, hits give low values 1.01 | locus YEL037C, strain rad23, hits give low values 1 | locus YEL061C, strain CIN8 (second series), hits give low values 0.998 | locus YEL061C, strain CIN8, hits give low values 1.01 | locus YER015W, strain faa2, hits give low values 1 | locus YER016W, strain bim1, hits give low values 1.03 | locus YER110C, hits give low values 1.01 | locus YER111C, strain swi4, hits give low values 1.02 | locus YER155C, strain BEM2 (second series), hits give low values 1.04 | locus YER155C, strain BEM2, hits give low values 1 | locus YER167W, strain BCK2, hits give low values 1.02 | locus YFR010W, strain ubp6, hits give low values 0.987 | locus YGL078C, strain dbp3, hits give low values 0.993 | locus YGL086W, strain mad1, hits give low values 1 | locus YGL167C, strain pmr1, hits give low values 1.01 | locus YGL173C, strain kem1, hits give low values 1.01 | locus YGL227W, strain vid30, hits give low values 1 | locus YGL240W, strain doc1, hits give low values 1.03 | locus YGL248W, strain PDE1, hits give low values 1.01 | locus YGL253W, strain hxk2, hits give low values 1 | locus YGR078C, strain PAC10, hits give low values 1.02 | locus YGR135W, strain pre9, hits give low values 0.989 | locus YGR229C, strain SMI1, hits give low values 1.03 | locus YGR252W, strain gcn5, hits give low values 0.961 | locus YHR013C, strain ard1, hits give low values 1.03 | locus YHR027C, strain rpn1, hits give low values 1.01 | locus YHR030C, strain SLT2, hits give low values 1.02 and 0.974 | locus YHR079C, strain IRE1 (second series), hits give low values 1.01 | locus YHR079C, strain IRE1, hits give low values 0.984 | locus YHR094C, strain hxt1, hits give low values 1.01 | locus YHR129C, strain ARP1, hits give low values 1.01 | locus YHR142W, strain chs7, hits give low values 1.01 | locus YHR200W, strain rpn10, hits give low values 1.01 | locus YIL066C, strain RNR3, hits give low values 1.01 | locus YIL073C, strain SPO22, hits give low values 1 | locus YIL125W, strain kgd1, hits give low values 1 | locus YIR030C, strain dcg1, hits give low values 0.997 | locus YJL092W, strain hpr5, hits give low values 1 | locus YJL095W, strain BCK1 (second series), hits give low values 1.03 | locus YJL095W, strain BCK1, hits give low values 1.04 and 0.965 | locus YJL115W, strain asf1, hits give low values 0.999 | locus YJL129C, strain trk1, hits give low values 1.02 | locus YJL134W, strain LCB3, hits give low values 1.02 | locus YJL154C, strain vps35, hits give low values 1.01 | locus YJL164C, strain tpk1, hits give low values 1 | locus YJL166W, strain qcr8, hits give low values 0.995 | locus YJL168C, strain set2, hits give low values 1.01 | locus YJL187C, strain SWE1 (second series), hits give low values 1.02 | locus YJL187C, strain SWE1, hits give low values 1.01 | locus YJR043C, strain POL32, hits give low values 1.02 | locus YJR066W, strain TOR1, hits give low values 0.887
